# The list is not random: actives were taken first. Their share in the collection is about 17%.
# TDP1 inh: qHTS Assay for Inhibitors of Tyrosyl-DNA Phosphodiesterase (TDP1) | recombinant TDP1, AlphaScreen DNA substrate cleavage | Potency, µM (doses to about 130 µM), most hits filed as inhibitors | actives 0.28% (n = 350,000) | AID 485290, 2010; further: nearly all actives have a fitted effect of over 40% in size
#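 Recombinant E. coli-expressed Tdp1 (1 nM) preincubated with compound 15 min at RT, then 5'-biotin/3'-phosphotyrosine-FITC DNA substrate (15 nM) added for 5 min. AlphaScreen beads (10 ug/ml) added, 10 min RT; tyrosine-FITC cleavage read as signal loss.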
# TDP1 cell CPT: qHTS for Inhibitors of human tyrosyl-DNA phosphodiesterase 1 (TDP1): qHTS in cells in presence of CPT. actives 12% (n = 420,000). chicken DT40 Tdp1-/-;hTDP1 cells + 20 nM CPT, ATP luminescence, 48 h. Potency, µM (series often up to 46.2 µM), most hits filed as inhibitors; further: nearly all actives have a fitted effect of over 55% in size
#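 Chicken DT40 Tdp1-/- cells stably complemented with human TDP1 were seeded at 400 cells/well in medium containing 20 nM camptothecin, exposed to pin-transferred compounds, and grown at 37 °C for at least 48 hr. Viability was read as ATP luminescence.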
# ClpP mod: qHTS Assay for Activators of ClpP. ATP-dependent Clp protease proteolytic subunit (Bacillus subtilis (strain 168)), P80244. purified B. subtilis ClpP, FRET peptide cleavage, 20 min. Potency, µM (titrated, usually from 57.5 µM). actives 1.9% (n = 340,000); active means well fitted falling curve with a large enough effect; inconclusive means small, poorly fitted or top-dose-only effect; inactive means no such curve, though single readings can be large or run the other way; further: the source files actives as falling curves though it sought activators and does not explain the sign; nearly all actives have a fitted effect of over 65% in size
# Target sequence (P80244 whole entry, looked up): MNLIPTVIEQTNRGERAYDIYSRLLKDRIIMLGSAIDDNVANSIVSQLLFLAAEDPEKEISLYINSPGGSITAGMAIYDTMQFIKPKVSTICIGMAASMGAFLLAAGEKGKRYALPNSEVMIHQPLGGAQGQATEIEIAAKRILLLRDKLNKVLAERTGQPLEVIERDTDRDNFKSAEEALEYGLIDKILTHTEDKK
#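 FRET quenching reversal measured ClpP activation: 10 microg/mL B. subtilis ClpP at pH 8 with the FRET-FV decapeptide, read at 430 nm after 320 nm excitation. The 20-min minus 0-min signal was scaled between DMSO/no-enzyme wells and ADEP (5.8 microM final).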
# DT40 TDP1 no CPT: qHTS for Inhibitors of human tyrosyl-DNA phosphodiesterase 1 (TDP1): qHTS in cells in absence of CPT | DT40 Tdp1-/- hTDP1 cells, no CPT, ATP luminescence, 48 h | Potency, µM (titrated, usually from 46.2 µM), usual class: inhibitors | actives 15% (n = 420,000) | AID 686978, 2013; further: nearly all actives have a fitted effect of over 55% in size
#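 Growth of hTDP1-complemented DT40 Tdp1-knockout cells is measured by ATP luminescence after at least 48 hr compound exposure at 37 °C, with DMSO substituting for the 20 nM CPT used in the parallel screen.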
# Numbers stand for hits; 0 = inactive; ? = inconclusive; - = not tested or not shown; [ ] = dose if it differs, or a comment. Unless noted, the call rests on the fitted dose curve; in most records, active means well fitted curve in the direction sought with a large enough effect; inconclusive means small, poorly fitted or top-dose-only effect, or another doubt; inactive means no such curve, though single readings can be large; an effect the other way counts as inactive or inconclusive.
SMILES,TDP1 inh,TDP1 cell CPT,ClpP mod,DT40 TDP1 no CPT
Cc1cccn2c(=O)nc(SCC(=O)N3CCCC3)nc12,-,0,-,0
C=CC[C@@H](CC(=O)NCCO)C(=O)NC[C@H](OC(=O)[C@@H](CC=C)CC(=O)OC(C)(C)C)c1ccccc1,0,?,0,?
COc1ccccc1NC(=O)C1CCN(C(=O)c2sc3nc[nH]c(=O)c3c2C)CC1,0,0,0,0
CC(O)CNCCNCc1c(OCc2ccccc2)ccc2ccccc12 (centres undefined),0,16µM,0,23µM
Cc1ccc(S(=O)(=O)N2CCN(c3nc(-n4cccn4)nc4ccccc34)CC2)cc1,-,?,0,?
C/C(=N\NC(=O)c1nnn(-c2nonc2N)c1CN1CCC(C)CC1)c1ccc(Br)cc1,-,?,0,?
O=C(C(=O)N(C1CCCCC1)C1CCCCC1)c1ccccc1,-,10.3µM,0,7.31µM
CN(CC(=O)Nc1ccc(F)cc1)C(=O)c1cn(-c2ccccc2)nc1-c1cccs1,0,?,0,?
O=C(NCc1ccco1)C1CCN(c2nc3ccccc3n2Cc2ccc(F)cc2)CC1,0,?,0,16µM
COc1cccc(NC(=O)CSc2nc3cc(OC)c(OC)cc3c3nc(-c4ccccc4)nn23)c1,0,0,0,0
CCOc1ccc(OCC)c(NS(=O)(=O)c2cc(Br)cc3c2N(C(C)=O)C(C)C3)c1 (centres undefined),0,?,0,13µM
CC(C)CNC(=O)C(=O)Nc1c2c(nn1-c1ccc(Cl)cc1)CSC2,0,?,0,0
CC1CCC2(CC1)Nc1ccccc1C(=O)N2c1ccccc1 (centres undefined),0,0,28µM,0
O=C(CN1CCN(CC(=O)Nc2ccccc2Cl)CC1)Nc1ccc(F)c(F)c1,-,?,0,23.1µM
CCCc1nc2cccnc2n1C1CCN(C(=O)CC2NC(=O)c3ccccc32)CC1 (centres undefined),-,0,-,0
COc1cc(C(=O)NCC(=O)NCC2COc3ccccc3O2)cc(OC)c1OC (centres undefined),0,0,0,0
O=C(Cn1c(=O)n(Cc2ccco2)c(=O)c2ccccc21)Nc1cccc(F)c1,0,?,0,?
CCOc1ccccc1C(=O)Nc1ccc2nc(N(CC)CC)cc(C)c2c1,0,20.6µM,0,20.6µM
O=C(Nc1nnc(SCC(=O)N2CCCc3ccccc32)s1)c1ccccc1,0,0,0,0
O=C1Nc2ccccc2Oc2cc(Oc3ccc(Cl)cc3)ccc21,0,0,0,?
Cc1ccc(N(Cc2cccs2)C(=O)c2ccco2)cc1,0,?,0,?
CCCCS(=N)(=O)CC[C@H](N)C(=O)O (some centres undefined),0,-,-,-
CCc1nc2ccccc2c(C(=O)OCC(=O)NCc2ccc3c(c2)OCO3)c1C,0,?,0,18.4µM
Cc1ccc(CS(=O)Cc2ccc(C(=O)N3CCN(C4CCCCC4)CC3)o2)cc1 (centres undefined),0,0,0,0
COc1ccc(C(=O)NCC(c2ccc(N(C)C)cc2)N2CCc3ccccc32)cc1OC (centres undefined),0,5.2µM,0,6.5µM
SMILES,TDP1 inh,TDP1 cell CPT,ClpP mod,DT40 TDP1 no CPT
COc1ccc(-c2csc(NC(C)c3nc4cc(C(=O)NCCCO)ccc4n3Cc3ccc(C)cc3)n2)cc1 (centres undefined),-,?,0,0
COc1ccc(-c2nc3ccccc3c(=O)n2CCOc2ccc(C)cc2C)cc1,0,0,?,0
O=C(CN(c1cccc(C(F)(F)F)c1)S(=O)(=O)c1ccccc1)Nc1cccc(Cl)c1,0,16µM,0,15µM
CCN1CCN(C(=O)c2nn(C)c3c2CS(=O)(=O)c2ccccc2-3)CC1,0,0,0,0
Cc1cccc(C)c1NC(=O)CN(C)C(=O)CN1C(=O)NC(C)(C)C1=O,0,0,0,0
COc1ccc(NC(=O)CCSCCc2ccccn2)cc1OC,0,0,-,0
CSc1cccc(NC(=O)CNC(=O)C2CCCCC2)c1,0,0,0,0
CCc1c(-c2ccc(Cl)cc2)ncn1Cc1cccc(-c2ccccc2)c1,-,6.5µM,0,7.3µM
CCNC(=S)N/N=C/c1ccccc1[N+](=O)[O-],0,23µM,-,?
C=C(c1cn(C(C)=O)c2ccccc12)c1cn(C(C)=O)c2ccccc12,-,23µM,0,?
C=CC[C@@H](CC(=O)OC(C)(C)C)C(=O)OC[C@H]1CCCN1C(=O)[C@@H](CC=C)CC(=O)N(CCO)Cc1ccccc1,0,?,0,?
COc1cc2nc(N3CCCC(O)C3)c(CNCc3ccccc3C(F)(F)F)cc2c(OC)c1OC (centres undefined),-,0[9.04 µM],-,?
CC(C)C(=O)NC(c1ccc([N+](=O)[O-])cc1)c1c(O)ccc2ccccc12 (centres undefined),0,17.8µM,0,?
Cn1cccc1C(=O)NC(=O)COC(=O)c1ccc(S(C)(=O)=O)c([N+](=O)[O-])c1,0,4µM,0,4.5µM
O=C(C[n+]1cc(-c2ccccc2)n2c1CCC2)OCc1ccccc1,0,0,0,0
CN1CCN(c2ccc(CNS(=O)(=O)Cc3ccc(Cl)cc3)cc2)CC1,0,?,0,16µM
CCCC(=O)Nc1nc(-c2ccc(OC)cc2)cs1,0,?,0,?
c1ccc(-c2cc(-c3ccccc3)n3ncnc3n2)cc1,0,?,-,29µM
COc1ccc(S(=O)(=O)Nc2ccc(C)cc2)cc1N(C)S(=O)(=O)c1ccc(Cl)cc1,0,23µM,0,18µM
O=S(=O)(c1cccc(C(F)(F)F)c1)N1CCC(c2cc(-c3cccc4ccccc34)n[nH]2)CC1,0,21µM,?,?
Cc1ccsc1C(=O)OCC(=O)N(C)C1CCCCC1,0,?,0,?
Cc1ccc(-c2cc(C(=O)Nc3cc([N+](=O)[O-])ccc3C)no2)cc1F,0,0,0,0
Cc1cn2c(=O)cc(COC(=O)COc3ccc(F)cc3)nc2s1,0,0,0,0
O=C1[C@H]2[C@@H](c3ccccc3)N[C@]3(CCCN(Cc4ccc(Br)cc4)C3=O)[C@H]2C(=O)N1Cc1ccccc1,-,?,0,23µM
COc1cccc(C(=O)Nc2c3c(nn2-c2ccc(C)cc2C)CS(=O)(=O)C3)c1OC,0,?,0,23µM
SMILES,TDP1 inh,TDP1 cell CPT,ClpP mod,DT40 TDP1 no CPT
COc1ccc(-c2ccc3c(c2)O[C@H](CN(C)C(=O)Nc2ccccc2F)[C@@H](C)CN([C@H](C)CO)S3(=O)=O)cc1,-,23.1µM,0,16.4µM
O=C(COC(=O)c1ccccn1)Nc1ccc(S(=O)(=O)N2CCOCC2)cc1,0,0,?,0
CC(Nc1ncnc2ccccc12)c1ccccc1 (centres undefined),0,1.2µM,-,0.73µM
O=C(c1cc(COc2ccc(F)cc2Cl)on1)N1CCN(C2CCCCC2)C(=O)C1,0,10.3µM,0,7.31µM
COc1ccc(-c2oc(=O)c3cc(OC)c(OC)cc3c2/C=C/c2cccc([N+](=O)[O-])c2)cc1,0,8.2µM,0,9.2µM
COc1ccccc1NC(=O)COC(=O)CC(C)(C)CC1=NS(=O)(=O)c2ccccc2N1,0,23µM,0,?
O=C(Cc1ccccc1)NCCn1ccc2ccccc21,0,0,0,?
COC(=O)C=C1CCC2C3CCC4=CC(=O)C(Br)CC4(C)C3C(=O)CC12C (centres undefined),-,?,0,16.4µM
CC1=C(C(=O)Nc2ccccc2C(F)(F)F)C(c2sccc2C)NC(=S)N1 (centres undefined),0,6.51µM,-,16.4µM
